High-throughput results as filed in PubChem.
D1 ag: Allosteric Agonists of the Human D1 Dopamine Receptor: qHTS; AID 504660, 2011; HEK293 T-REx D1 cells, calcium flux, agonist mode; D(1A) dopamine receptor (Homo sapiens), P21728; 360,000 tested, 1% active; activation, % at 2 µM
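Agonism was scored from calcium flux recorded over 180 s (1 read/s) after pintool compound addition, following a 10-cycle baseline. Cells were inducible force-coupled HEK293 TREx D1, plated overnight at 30 C and loaded with no-wash calcium dye.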
TRHR agonist: qHTS for Small Molecule Agonists and Allosteric Enhancers of Human TRH Receptor: Primary Screen for Agonists; Thyrotropin-releasing hormone receptor (Homo sapiens), P34981; TRHR cells, calcium flux fluo-8, FDSS agonist mode; activation, % at 2 µM; 360,000 tested, 0.18% active
Target sequence (P34981 whole entry, looked up): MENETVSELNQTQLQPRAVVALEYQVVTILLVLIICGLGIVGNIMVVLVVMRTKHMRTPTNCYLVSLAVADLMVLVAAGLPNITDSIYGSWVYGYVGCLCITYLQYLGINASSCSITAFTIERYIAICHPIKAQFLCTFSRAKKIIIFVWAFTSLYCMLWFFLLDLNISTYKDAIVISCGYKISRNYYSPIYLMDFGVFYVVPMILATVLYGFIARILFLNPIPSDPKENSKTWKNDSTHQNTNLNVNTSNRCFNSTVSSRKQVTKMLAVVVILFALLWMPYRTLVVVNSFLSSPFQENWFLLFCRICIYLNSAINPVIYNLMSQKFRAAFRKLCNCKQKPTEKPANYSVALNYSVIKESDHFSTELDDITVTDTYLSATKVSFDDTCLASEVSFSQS
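Read-out: compound-evoked intracellular calcium rise in TRHR cells, fluo-8 dye, kinetic FDSS fluorescence at 1 s/cycle following a 10-cycle baseline. Cells cultured overnight before dye loading (30 min–1.5 h, RT).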
D1 antagonist: Antagonist of Human D 1 Dopamine Receptor: qHTS; D(1A) dopamine receptor (Homo sapiens), P21728; HEK293 TREx D1 cells, calcium flux, dopamine EC80; active compounds read low; activity change, negative = inhibition, % at 10 µM; 360,000 tested, 3.2% active; AID 504652, 2011; in the data active = activity change below about -30%
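Tetracycline-induced HEK293 T-REx cells with force-coupled D1 receptor were loaded with a no-wash calcium dye. Compound was added after a 10 s baseline and read kinetically for 180 s; EC80 dopamine was then added and calcium flux followed another 180 s.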
TRHR enhancer: qHTS for Small Molecule Agonists and Allosteric Enhancers of Human TRH Receptor: Primary Screen for Enhancers | Thyrotropin-releasing hormone receptor (Homo sapiens), P34981 | TRHR cells, fluo-8 calcium fluorescence, EC20 TRH enhancement | enhancement, % at 2 µM | 360,000 tested, 0.66% active | AID 493056, 2011; in the data active = enhancement above about 30%
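Enhancer read-out: after compound pinning and an initial kinetic agonist-mode read, an EC20 of TRH (10 nM final) was injected and fluo-8 calcium signal (Ex 480/Em 530) followed at 1 s/cycle for 100 cycles in TRHR-expressing cells.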
D1 potentiator: Potentiators of Human D1 Dopamine Receptor: qHTS | HEK293 TREx D1 cells, calcium flux, dopamine EC20 potentiation | potentiation, % at 10 µM | 360,000 tested, 0.036% active; in the data active = potentiation above about 30%
Of the large screens only hits and unclear results are named; the others gave an inactive call; ! = a repeat was not active. Hits are enriched below; roughly 4.7% of the tested compounds scored in any of these assays. Cut-off read from the data, not from the text of the source, unless noted: active = activation above about 30%; inactive = the rest.

Cc1cc(-c2nnc3n2N=C(c2ccccc2)CS3)n[nH]1	none
Cn1nc(-c2ccccc2)cc1NC(=O)Nc1ccc(F)cc1	D1 antagonist -44
CCOC(=O)C1=C(C)NC(SCC(N)=O)=C(C#N)C1c1cccs1 (stereo not drawn)	none
Nc1nc(C2CC2)c(Sc2sc(N)nc2C2CC2)s1	D1 antagonist -48.6
Cc1ccc(C)c(N2CCN(S(=O)(=O)c3cc(C(=O)Nc4ccc(Oc5ccccc5)cc4)ccc3F)CC2)c1	none
CN(Cc1ccco1)C(=O)c1ccc2c(c1)N(Cc1ccccc1F)C(=O)c1ccccc1S2	none
Cc1ccc2oc(C(=O)NCC(c3ccc(Cl)cc3)N3CCOCC3)c(C)c2c1 (stereo not drawn)	none
Cc1cc(C)nc(N/N=C/C2=C(N3CCOCC3)C(=C\c3ccc(Cl)cc3)/CC2)n1	none
CCn1nc(C)c(CCN(C)C(=O)Nc2cc(C)cc(C)c2)c1C	none
CCCCCn1c(=N)n(CC(O)COc2cccc(C)c2)c2ccccc21 (stereo not drawn)	D1 ag 59
Cc1ccc(Cn2ccc(NC(=O)CCSc3nc(-c4ccco4)cc(C(F)(F)F)n3)n2)cc1	TRHR enhancer 39
C=CCn1c(SCC(=O)N2CCCCCC2)nc2ccccc2c1=O	D1 antagonist -32.2
N#Cc1cccc(C#N)c1Oc1ccc(S(=O)(=O)Nc2ccc(Cl)cc2)cc1	D1 antagonist -38.4
CCCCCc1cc(=O)oc2c(C(CCN(CC)CC)c3ccc(OC)cc3)c(OC)cc(OC)c12 (stereo not drawn)	D1 ag 40, D1 antagonist -39
CC1CCN(S(=O)(=O)c2ccc3c(c2)N(C)C(=O)CC(=O)N3C)CC1	D1 antagonist -37!
COc1ccc(/C=C/c2ccncc2)cc1	D1 antagonist -34
CC(=O)Nc1ccc(NS(=O)(=O)c2c(C)nc3sccn3c2=O)cc1	none
O=C(Nc1cccnc1)c1ccc(Oc2ccccc2)cc1	TRHR enhancer 34
COc1ccc(C(=O)Nc2ccc3ccccc3c2)cc1	none
Cc1noc(C)c1COC(=O)c1cccnc1Cl	D1 antagonist -34
Cc1ccc(NC(=O)c2c(C)nc3sc(C(=O)NC4CCCC4)c(N)c3c2-c2ccco2)c(C)c1	none
O=C(NC1=NCCS1)c1cc(-c2ccc(F)cc2)nc2ccccc12	D1 antagonist -36.7
Cc1ccc(S(=O)(=O)CC2CSc3nnc(C)c(=O)n32)cc1 (stereo not drawn)	none
Nc1c(C(=O)c2ccccc2)sc2snc(SCC(=O)c3ccccc3)c12	D1 ag 107.8
C=C[C@@](C)(O)CC[C@@H]1[C@@]2(C)CCCC(C)(C)[C@@H]2CC[C@@]1(C)O	D1 ag 49
Cc1ccc(C)c(N2CCN(c3nc4ccc(Cl)cc4n4cnnc34)CC2)c1	none
Cc1ccc(Cn2c(=O)n(Cc3ccco3)c(=O)c3sc4ccccc4c32)cc1	none
COc1cccc(/C=C/C(=O)OCC(=O)Nc2cccc(S(=O)(=O)N3CCCCC3)c2)c1OC	TRHR enhancer 34.3
CCCOc1ccc(CCc2n[nH]c(=S)n2Cc2ccccc2)cc1	D1 antagonist -43
O=C(Nc1ccc(Cl)cc1)Nc1ccon1	none
CC(C)(C)c1ccc(C(=O)Nc2nnc3n2CCS3)cc1	none
O=C(NNC(=O)c1cccc(Br)c1)Nc1ccc(Cl)cc1	D1 antagonist -37
CCCOc1ccc(C(=O)N2CCCc3ccccc32)cc1	D1 antagonist -45
Cc1nn(CCc2nn[nH]n2)c2nc(-c3ccc(Br)cc3)cc(C(F)(F)F)c12	D1 antagonist -36
CSc1ccc(CCNC(=O)c2ccc(-c3nc(COc4ccccc4)c(C)o3)cc2)cc1	D1 antagonist -63
CC(=O)Nc1ccc(Nc2cc(C)nc3c(-c4ccccc4)cnn23)cc1	D1 antagonist -40
CCOc1cc(C(=O)NCCc2sc(-c3ccc(F)cc3)nc2C)cc(OCC)c1OCC	none
O=C(NCc1ccccc1)/C(=C/c1cccc([N+](=O)[O-])c1)NC(=O)c1ccco1	none (no result: D1 potentiator)
CSCC(=O)N1CCCC(CO)(Cc2ccccc2C)C1 (stereo not drawn)	D1 antagonist -53
Cc1cnc2c3c(cc(Cl)c2c1)-c1ccccc1S(=O)(=O)N3	none
CNC(=S)N(Cc1cccs1)Cc1cc2cc(OC)ccc2[nH]c1=O	none
O=[N+]([O-])c1ccc2nc(NS(=O)(=O)c3ccccc3[N+](=O)[O-])sc2c1	D1 ag 68, D1 antagonist -39 (no result: D1 potentiator)
Cc1csc2nc3cc(C(N)=O)ccc3c(=O)n12	D1 antagonist -44.3
CC1=NN(C(=O)c2ccccc2-n2cccc2)C(O)(C(F)(F)F)C1 (stereo not drawn)	D1 antagonist -50
O=C(c1ccco1)N1CCCC(N2CCN(c3ccccc3F)CC2)C1 (stereo not drawn)	none
COC(=O)Cn1ccc2cc(S(=O)(=O)N3CCCCCC3)ccc21	none
COc1cc(OC)c(NS(=O)(=O)c2cc3c(cc2C)NC(=O)CO3)cc1Cl	none
COc1cc(NC(=O)c2n[nH]c(=O)c3ccccc23)cc(OC)c1	TRHR enhancer 35
S=C(NCC1CCCO1)N1CCN(c2nc(-c3ccc(Cl)cc3)cs2)CC1 (stereo not drawn)	D1 antagonist -30.2
COC(=O)[C@@]1(Cc2ccc(OC)cc2)[C@@H]2C(=CC(=O)[C@H]2CC(=O)C(=O)N(C)C)CN1C(=O)c1ccccc1	none
Cn1ccnc1SCC(=O)Nc1cccc(S(=O)(=O)N2CCCCCC2)c1	D1 ag 31.2
CSc1cc2c(s1)c1cnn(Cc3ccccc3F)c(=O)c1n2C	D1 potentiator 38
Cc1ccc(S(=O)(=O)NCCSc2nnnn2-c2cc(C)ccc2C)cc1	D1 antagonist -40
CCN(CC)CC(O)Cn1c2ccccc2c2ccccc21 (stereo not drawn)	none
O=S(=O)(Nc1cccc2ccccc12)c1ccc2ccccc2c1	none
O=C(NCCc1csc(-c2cccc(F)c2)n1)c1cccs1	D1 antagonist -62
CCc1ccc(CN(C(=O)Nc2cccc(Cl)c2)c2ccccn2)cc1	D1 ag 31
CCOc1ccc(C(=O)NCCc2csc(-c3cccnc3)n2)cc1	none
CCc1nn2c(N3CCOCC3)cc(C)nc2c1-c1ccccc1	none
CCOc1ccc(OCc2ccc(C(=O)N3CCCC(C)C3)cc2)cc1 (stereo not drawn)	D1 antagonist -30
